The supplement of paper PMC10849652
The full data set covers some 7,900 targets. This sample favours those with a hit. About 0.6% of all pairs of compound and target were hits. Values without a mark were called inactive.

How the values were obtained:
Assay in all cases: log2 fold change, soluble protein after heating vs DMSO (PISA); higher = thermal stabilisation; K562 cells, 10 uM, 30 min; active = over 0.2 and 3.5 SD of the protein, either way, in both replicates (recomputed)
erlotinib = compound: C#Cc1cccc(Nc2ncnc3cc(OCCOC)c(OCCOC)cc23)c1 [erlotinib]
Procedure, shortened: (§1)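 Soluble protein was defined as the supernatant after 21,000xg for 90 min. It came from K562 cells at 2×10^6 cells/mL given 10 μM compound for 30 min, heated in aliquots for 3 min across 48°C-58°C, pooled, and extracted in PBS with 0.5% NP-40 at 4°C, and was quantified by TMTpro 16plex LC-MS/MS with equalised channel sums. Thermal stability against control samples, from duplicates, is reported as log2 fold change.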

[1] = compound: C/C(=N\NC(=O)C1=CC(=CC=C1)S(=O)(=O)N2CCOCC2)/C3=C(C=CC(=C3)Cl)O
Procedure, shortened: as §1

[2] = compound: C1=CC(=C(C=C1Cl)C2=NC3=NC=CN=C3C(=N2)NC4=CC=NC=C4)F
Procedure, shortened: as §1

[3] = compound: C1=CC(=CC=C1C2=NC3=C(N2)C=C(C=C3)C(=O)N)OC4=CC=C(C=C4)Cl
Procedure, shortened: as §1

[4] = compound: C1=CC2=C(C=CC(=C2)/C=C\3/C(=O)NC(=NCC4=CC=CS4)S3)N=C1
Procedure, shortened: as §1

[5] = compound: C1=CC2=NC=CN=C2C=C1/C=C/3\C(=O)NC(=O)S3
Procedure, shortened: as §1

[6] = compound: C1=CC=C(C=C1)C2=NC(=C(N2)C3=CC=NC=C3)C4=CC(=C(C=C4)Cl)O
Procedure, shortened: as §1

[7] = compound: C1=CC=C2C(=C1)C3=NNC4=CC=CC(=C43)C2=O
Procedure, shortened: as §1

[8] = compound: C1CCN(C1)C(=O)NC2=CC=CC(=C2)NC3=NC=C(C(=N3)NCCC4=CN=CN4)Br
Procedure, shortened: as §1

[9] = compound: C1CN(CCC1(CC2=CC=C(C=C2)Cl)N)C3=NC=NC4=C3C=CN4
Procedure, shortened: as §1

IRAK-1-4 Inhibitor I = compound: C1COCCN1CCN2C3=CC=CC=C3N=C2NC(=O)C4=CC(=CC=C4)[N+](=O)[O-] [IRAK-1-4 Inhibitor I]
Procedure, shortened: as §1

ibrutinib = compound: C=CC(=O)N1CCC[C@@H](n2nc(-c3ccc(Oc4ccccc4)cc3)c3c(N)ncnc32)C1 [ibrutinib]
Procedure, shortened: as §1

[10] = compound: CC(=O)c1cnc2ccc(-c3cc(Cl)c(O)c(Cl)c3)nc2c1N[C@H]1CC[C@H](CN(C)C)CC1
Procedure, shortened: as §1

ralimetinib = compound: CC(C)(C)Cn1c(N)nc2ccc(-c3[nH]c(C(C)(C)C)nc3-c3ccc(F)cc3)nc21 [ralimetinib]
Procedure, shortened: as §1

[11] = compound: CC(C)(O)CC(=O)NCCn1ccc2ncnc(Nc3ccc(Oc4cccc(C(F)(F)F)c4)c(Cl)c3)c21
Procedure, shortened: as §1

[12] = compound: CC(C)C1=C2N=C(C=C(N2N=C1)NCC3=CC=CC=C3)NCCCCCCN
Procedure, shortened: as §1

[13] = compound: CC(C)C[C@@H](C=O)NC(=O)[C@H](CC(C)C)NC(=O)[C@H](CC(C)C)NC(=O)OCc1ccccc1
Procedure, shortened: as §1

pinometostat = compound: CC(C)N(C[C@H]1O[C@@H](n2cnc3c(N)ncnc32)[C@H](O)[C@@H]1O)[C@H]1C[C@@H](CCc2nc3cc(C(C)(C)C)ccc3[nH]2)C1 [pinometostat]
Procedure, shortened: as §1

[14] = compound: CC1=C(C(CC(=O)N1)C2=CC=C(C=C2)C(F)(F)F)C(=O)NC3=C(C=C4C(=C3)C=NN4)F
Procedure, shortened: as §1

[15] = compound: CC1=C(C2=C(C=C1)C(=O)C3=CC=CC=C3N2CCCN)C
Procedure, shortened: as §1

Chain of UniProt Q15075 (Q15075 whole entry, looked up): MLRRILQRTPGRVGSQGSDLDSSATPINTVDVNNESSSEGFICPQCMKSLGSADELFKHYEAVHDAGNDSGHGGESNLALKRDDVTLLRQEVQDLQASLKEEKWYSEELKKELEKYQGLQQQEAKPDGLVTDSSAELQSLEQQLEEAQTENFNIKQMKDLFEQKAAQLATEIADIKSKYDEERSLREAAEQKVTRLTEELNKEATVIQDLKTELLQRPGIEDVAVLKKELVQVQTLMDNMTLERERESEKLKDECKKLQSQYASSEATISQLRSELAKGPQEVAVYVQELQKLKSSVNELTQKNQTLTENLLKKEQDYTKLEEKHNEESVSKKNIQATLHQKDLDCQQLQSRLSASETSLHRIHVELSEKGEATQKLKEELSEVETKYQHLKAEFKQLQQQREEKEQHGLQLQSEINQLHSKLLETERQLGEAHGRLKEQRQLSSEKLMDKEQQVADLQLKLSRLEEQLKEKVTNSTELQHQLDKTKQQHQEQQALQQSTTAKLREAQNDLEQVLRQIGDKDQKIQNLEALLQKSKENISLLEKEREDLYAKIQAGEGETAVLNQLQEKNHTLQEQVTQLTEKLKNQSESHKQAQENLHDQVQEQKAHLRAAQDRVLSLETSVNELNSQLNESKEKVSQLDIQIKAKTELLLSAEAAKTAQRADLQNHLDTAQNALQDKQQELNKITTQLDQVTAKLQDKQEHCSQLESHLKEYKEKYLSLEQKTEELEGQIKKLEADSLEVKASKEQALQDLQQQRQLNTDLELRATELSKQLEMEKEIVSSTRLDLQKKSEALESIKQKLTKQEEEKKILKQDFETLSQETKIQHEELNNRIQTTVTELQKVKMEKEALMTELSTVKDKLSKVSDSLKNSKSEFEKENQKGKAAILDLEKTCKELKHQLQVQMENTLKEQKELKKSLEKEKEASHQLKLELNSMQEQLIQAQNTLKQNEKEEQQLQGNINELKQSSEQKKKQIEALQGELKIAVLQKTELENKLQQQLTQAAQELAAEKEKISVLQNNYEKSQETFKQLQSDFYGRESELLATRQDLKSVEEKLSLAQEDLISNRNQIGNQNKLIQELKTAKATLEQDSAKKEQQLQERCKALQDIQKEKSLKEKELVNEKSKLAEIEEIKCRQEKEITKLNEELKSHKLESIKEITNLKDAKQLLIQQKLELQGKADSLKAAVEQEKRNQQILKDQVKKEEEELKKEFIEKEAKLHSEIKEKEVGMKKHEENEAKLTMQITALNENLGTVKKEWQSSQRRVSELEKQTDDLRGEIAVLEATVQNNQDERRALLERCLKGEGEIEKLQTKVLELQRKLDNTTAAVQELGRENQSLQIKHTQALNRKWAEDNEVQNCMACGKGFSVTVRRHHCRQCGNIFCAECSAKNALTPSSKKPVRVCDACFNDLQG
Chain of UniProt P29692 (P29692 whole entry, looked up): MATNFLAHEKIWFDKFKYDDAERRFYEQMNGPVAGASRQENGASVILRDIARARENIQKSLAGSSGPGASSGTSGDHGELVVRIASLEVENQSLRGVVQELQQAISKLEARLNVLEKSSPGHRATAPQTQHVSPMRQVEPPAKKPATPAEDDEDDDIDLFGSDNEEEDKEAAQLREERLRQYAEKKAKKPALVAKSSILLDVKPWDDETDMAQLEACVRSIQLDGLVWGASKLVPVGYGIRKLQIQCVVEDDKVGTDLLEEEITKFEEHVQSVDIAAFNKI
Chain of UniProt Q9NXF7 (Q9NXF7 whole entry, looked up): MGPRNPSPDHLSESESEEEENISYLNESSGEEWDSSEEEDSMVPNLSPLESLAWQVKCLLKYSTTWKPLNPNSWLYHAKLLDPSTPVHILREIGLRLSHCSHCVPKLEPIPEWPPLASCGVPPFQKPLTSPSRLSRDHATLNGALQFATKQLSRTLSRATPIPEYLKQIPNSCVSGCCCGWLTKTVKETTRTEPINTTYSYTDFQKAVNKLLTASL
Chain of UniProt Q9BPY3 (Q9BPY3 whole entry, looked up): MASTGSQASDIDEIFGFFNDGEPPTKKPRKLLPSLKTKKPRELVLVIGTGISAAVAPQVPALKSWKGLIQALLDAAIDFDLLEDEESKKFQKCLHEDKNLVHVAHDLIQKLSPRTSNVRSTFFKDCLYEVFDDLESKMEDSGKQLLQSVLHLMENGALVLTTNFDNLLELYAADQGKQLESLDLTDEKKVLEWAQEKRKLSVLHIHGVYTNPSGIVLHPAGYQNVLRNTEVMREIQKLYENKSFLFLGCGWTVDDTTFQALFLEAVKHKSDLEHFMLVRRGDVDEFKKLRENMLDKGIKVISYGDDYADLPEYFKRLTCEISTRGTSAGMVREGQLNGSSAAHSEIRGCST
Chain of UniProt P35222 (P35222 whole entry, looked up): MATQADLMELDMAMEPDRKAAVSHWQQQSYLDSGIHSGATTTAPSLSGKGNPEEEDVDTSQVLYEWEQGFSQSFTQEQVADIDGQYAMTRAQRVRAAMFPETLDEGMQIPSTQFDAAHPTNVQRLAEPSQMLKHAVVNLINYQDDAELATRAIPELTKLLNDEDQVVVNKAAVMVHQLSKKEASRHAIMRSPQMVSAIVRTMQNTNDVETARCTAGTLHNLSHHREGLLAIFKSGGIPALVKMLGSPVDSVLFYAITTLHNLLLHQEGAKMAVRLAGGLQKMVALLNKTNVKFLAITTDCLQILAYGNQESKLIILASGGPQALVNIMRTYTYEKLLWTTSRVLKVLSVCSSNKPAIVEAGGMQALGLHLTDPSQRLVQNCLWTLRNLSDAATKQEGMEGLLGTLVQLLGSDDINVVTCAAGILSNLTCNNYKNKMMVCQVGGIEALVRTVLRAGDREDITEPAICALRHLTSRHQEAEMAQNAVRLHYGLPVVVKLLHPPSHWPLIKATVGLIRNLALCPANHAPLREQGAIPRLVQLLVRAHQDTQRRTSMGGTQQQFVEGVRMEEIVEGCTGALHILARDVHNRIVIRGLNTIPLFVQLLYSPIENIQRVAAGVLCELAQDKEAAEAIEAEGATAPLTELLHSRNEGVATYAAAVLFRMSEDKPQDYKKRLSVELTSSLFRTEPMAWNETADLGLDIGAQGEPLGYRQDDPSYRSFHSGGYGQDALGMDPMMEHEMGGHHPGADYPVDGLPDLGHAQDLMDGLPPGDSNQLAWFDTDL
Chain of UniProt Q96KP1 (Q96KP1 whole entry, looked up): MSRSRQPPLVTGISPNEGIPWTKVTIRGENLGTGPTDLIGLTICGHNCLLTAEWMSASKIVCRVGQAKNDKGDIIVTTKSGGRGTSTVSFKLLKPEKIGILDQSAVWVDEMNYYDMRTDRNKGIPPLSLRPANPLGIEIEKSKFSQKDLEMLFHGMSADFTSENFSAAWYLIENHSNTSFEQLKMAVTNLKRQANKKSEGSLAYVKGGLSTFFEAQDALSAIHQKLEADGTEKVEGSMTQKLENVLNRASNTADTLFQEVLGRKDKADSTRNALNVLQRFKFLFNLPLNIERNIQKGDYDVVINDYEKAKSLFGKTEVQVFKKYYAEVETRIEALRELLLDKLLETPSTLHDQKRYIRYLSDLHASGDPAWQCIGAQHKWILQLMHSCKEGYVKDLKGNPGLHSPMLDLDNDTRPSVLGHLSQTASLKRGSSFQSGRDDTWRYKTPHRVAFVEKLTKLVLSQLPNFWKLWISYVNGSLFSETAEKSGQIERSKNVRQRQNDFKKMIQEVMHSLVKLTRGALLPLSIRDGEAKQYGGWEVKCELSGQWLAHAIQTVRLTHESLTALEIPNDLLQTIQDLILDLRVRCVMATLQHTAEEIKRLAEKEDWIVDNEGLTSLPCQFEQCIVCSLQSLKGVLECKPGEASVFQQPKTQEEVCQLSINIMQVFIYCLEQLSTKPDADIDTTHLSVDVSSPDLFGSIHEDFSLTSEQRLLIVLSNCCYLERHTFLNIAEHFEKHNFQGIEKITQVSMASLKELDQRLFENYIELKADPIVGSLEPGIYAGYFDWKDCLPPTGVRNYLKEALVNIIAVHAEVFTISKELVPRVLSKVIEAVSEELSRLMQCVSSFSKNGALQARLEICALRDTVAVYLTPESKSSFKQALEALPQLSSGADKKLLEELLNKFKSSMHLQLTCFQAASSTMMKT
Chain of UniProt Q16850 (Q16850 whole entry, looked up): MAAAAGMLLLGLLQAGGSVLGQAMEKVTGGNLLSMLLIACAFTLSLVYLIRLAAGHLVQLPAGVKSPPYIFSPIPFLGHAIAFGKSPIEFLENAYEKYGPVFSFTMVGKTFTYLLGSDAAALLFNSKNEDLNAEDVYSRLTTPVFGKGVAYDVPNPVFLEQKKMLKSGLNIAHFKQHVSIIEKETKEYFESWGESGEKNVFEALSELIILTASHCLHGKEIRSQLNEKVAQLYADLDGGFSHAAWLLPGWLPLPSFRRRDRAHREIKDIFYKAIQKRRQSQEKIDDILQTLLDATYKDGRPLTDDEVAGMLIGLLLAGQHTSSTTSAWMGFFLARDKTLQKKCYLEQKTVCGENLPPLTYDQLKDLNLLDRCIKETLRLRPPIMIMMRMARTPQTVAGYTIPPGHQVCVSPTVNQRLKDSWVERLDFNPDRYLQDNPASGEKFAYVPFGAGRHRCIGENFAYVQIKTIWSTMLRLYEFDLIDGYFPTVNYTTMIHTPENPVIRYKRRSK
Chain of UniProt O43237 (O43237 whole entry, looked up): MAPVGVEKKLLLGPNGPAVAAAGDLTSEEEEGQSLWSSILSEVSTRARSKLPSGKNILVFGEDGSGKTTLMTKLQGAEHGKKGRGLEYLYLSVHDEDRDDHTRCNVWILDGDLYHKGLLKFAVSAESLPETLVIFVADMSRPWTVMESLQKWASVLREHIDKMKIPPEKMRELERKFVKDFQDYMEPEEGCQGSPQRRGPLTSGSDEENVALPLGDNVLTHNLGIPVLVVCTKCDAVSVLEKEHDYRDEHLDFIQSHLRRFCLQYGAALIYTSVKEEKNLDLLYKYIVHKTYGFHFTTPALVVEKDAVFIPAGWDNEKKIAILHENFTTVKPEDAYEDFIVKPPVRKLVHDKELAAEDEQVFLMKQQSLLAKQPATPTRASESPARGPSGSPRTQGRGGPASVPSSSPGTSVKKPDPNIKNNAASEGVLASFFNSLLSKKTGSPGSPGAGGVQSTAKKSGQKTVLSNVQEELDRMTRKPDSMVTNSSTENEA

| Target | log2 fold change (erlotinib) | log2 fold change [1] | log2 fold change [2] | log2 fold change [3] | log2 fold change [4] | log2 fold change [5] | log2 fold change [6] | log2 fold change [7] | log2 fold change [8] | log2 fold change [9] | log2 fold change (IRAK-1-4 Inhibitor I) | log2 fold change (ibrutinib) | log2 fold change [10] | log2 fold change (ralimetinib) | log2 fold change [11] | log2 fold change [12] | log2 fold change [13] | log2 fold change (pinometostat) | log2 fold change [14] | log2 fold change [15] |
| --- | --- | --- | --- | --- | --- | --- | --- | --- | --- | --- | --- | --- | --- | --- | --- | --- | --- | --- | --- | --- |
| EXOC2 (UniProt Q96KP1) | 0.07 | 0.083 | -0.027 | -0.045 | 0.05 | 0.006 | -0.013 | 0.054 | -0.014 | -0.119 | -0.092 | -0.018 | -0.048 | 0.08 | -0.052 | -0.43 (active) | 0.027 | 0.172 | -0.216 | 0.007 |
| DBNL isoform 3 (UniProt Q9UJU6) | 0.06 | 0.024 | 0.034 | -0.063 | -0.012 | 0.146 | -0.008 | -0.004 | -0.084 | -0.066 | -0.075 | -0.122 | 0.006 | -0.015 | -0.132 | -0.136 | -0.007 | -0.044 | -0.02 | -0.066 |
| FAM118B (UniProt Q9BPY3) | 0.164 | 0.098 | 0.195 | -0.084 | 0.123 | 0 | 0.044 | -0.021 | -0.045 | -0.023 | 0.039 | 0.073 | -0.118 | 0.051 | -0.199 | -0.145 | 0.065 | -0.024 | 0.014 | 0.042 |
| EHD2 (UniProt Q9NZN4) | -0.044 | 0.025 | 0.013 | -0.077 | 0.007 | -0.01 | -0.003 | 0.01 | -0.008 | 0.041 | 0.009 | 0.008 | -0.038 | 0.003 | -0.033 | 0.002 | 0.036 | -0.044 | 0.003 | 0.001 |
| DYNC1LI2 (UniProt O43237) | 0.035 | -0.147 | -0.257 | -0.012 | -0.04 | -0.073 | -0.061 | 0.049 | 0.035 | -0.052 | 0.089 | 0.083 | 0.099 | 0.124 | 0.03 | -0.067 | 0.07 | 0.146 | 0.007 | 0.094 |
| DCAF16 (UniProt Q9NXF7) | 0.051 | 0.042 | 0.036 | 0 | -0.034 | -0.002 | -0.001 | 0.048 | 0.039 | -0.127 | -0.04 | 0.017 | 0.039 | 0.034 | -0.052 | -0.027 | 0.018 | 0.055 | -0.047 | -0.105 |
| EEF1D isoform 2 (UniProt P29692) | 0 | 0.031 | 0.016 | -0.028 | 0.025 | 0.02 | -0.03 | 0.021 | 0.048 | -0.055 | -0.038 | -0.039 | 0.012 | 0.026 | -0.006 | -0.051 | 0.029 | 0.065 | 0.002 | 0.039 |
| ERCC6 (UniProt Q03468) | -0.036 | 0.06 | 0.028 | -0.063 | -0.096 | -0.224 | -0.052 | 0.003 | -0.065 | 0.106 | 0.05 | -0.079 | 0.11 | 0.05 | -0.094 | -0.015 | 0.018 | -0.078 | 0.157 | -0.041 |
| CYP51A1 (UniProt Q16850) | -0.09 | 0.019 | -0.248 | -0.002 | 0.007 | 0.018 | -0.096 | 0.089 | 0.014 | 0.137 | -0.129 | 0.039 | -0.028 | 0.064 | 0.245 | 0.782 (active) | 0.07 | 0.045 | -0.013 | -0.006 |
| EED, A0A5F9ZI63 | 0.056 | 0.049 | -0.04 | 0.028 | -0.1 | 0.05 | -0.036 | -0.033 | 0.032 | 0.012 | -0.032 | -0.012 | -0.041 | 0.042 | 0.053 | 0.05 | 0.03 | 0.052 | -0.001 | 0.145 |
| EEA1 (UniProt Q15075) | 0 | -0.016 | 0.046 | 0.003 | 0.01 | 0.046 | -0.046 | -0.031 | 0.009 | 0.05 | 0.037 | 0.002 | 0.02 | -0.068 | 0.013 | 0.025 | -0.022 | -0.041 | 0.001 | -0.004 |
| DDB1 (UniProt Q16531) | -0.03 | 0.006 | 0.009 | 0.022 | 0.003 | 0.014 | -0.019 | -0.032 | 0.018 | 0.04 | 0.038 | 0.026 | 0.002 | -0.053 | -0.008 | 0.071 | -0.017 | -0.03 | 0.022 | -0.001 |
| CYBA (UniProt P13498) | -0.075 | 0.096 | -0.005 | 0.025 | 0.042 | 0.032 | 0.03 | -0.072 | -0.012 | -0.005 | 0.044 | 0.024 | -0.024 | -0.041 | -0.152 | -0.43 (active) | 0.121 | -0.036 | -0.018 | -0.026 |
| CTNNB1 (UniProt P35222) | -0.035 | 0.062 | -0.033 | 0.025 | 0.092 | 0.108 | 0.036 | -0.01 | -0.002 | -0.032 | -0.028 | -0.116 | 0.263 | -0.045 | -0.056 | -0.007 | 0.081 | -0.021 | -0.057 | 0.003 |
| ELOC (UniProt Q15369) | -0.055 | 0.124 | 0.066 | 0.017 | 0.117 | 0.048 | 0.075 | 0.009 | -0.016 | -0.024 | 0.017 | -0.011 | -0.018 | -0.027 | -0.07 | -0.032 | -0.042 | 0.008 | 0.002 | 0.165 |
| EFL1 (UniProt Q7Z2Z2) | 0 | 0.051 | 0.027 | 0.002 | 0.013 | 0.002 | 0.053 | 0.043 | 0.027 | 0.013 | 0.016 | -0.019 | -0.039 | -0.004 | -0.069 | -0.103 | 0.03 | 0.005 | -0.009 | -0.058 |
